Among the data in PubChem BioAssay (NCI) are growth values, retold here.

Each structure is given as a SMILES string. This is part of a sample that, as a whole, favours compounds with a hit. Of some 83,000 tested, about 20% had one in any assay.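 A percent growth of 40 corresponds to 60% growth inhibition; 0 means no net growth; -100 means all cells died. Active threshold: below 10.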 Unmarked numbers belong to inactive results. Active and inactive are the calls of the source.

The assay relates to SR leukemia. Briefly: NCI-60 one-dose screen, 48 h (100 = growth as untreated, 0 = no growth, -100 = all killed). Conditions: 10 µM unless noted. On the procedure: Growth inhibition of the SR human tumor cell line is measured as a screen for anti-cancer activity. Cells are grown in 96 well plates and exposed to the test compound for 48 hours. Compounds are tested at a single concentration, which is 10^-5 M for most compounds. The reported endpoint is percent growth (GI% or GIPRCNT), where numbers from 0 - 100% represent growth inhibition, and numbers from -100% - 0 represent cell death. For example, a value of 40 represents 60% growth inhibition. A value of 0 means no net growth occurred over the course of the experiment. A value of -40 indicates 40% of cells at the beginning of the experiment died by the end of the experiment. A value of -100 means all cells are dead at the end of the experiment.
NCI-60 Human Tumor Cell Lines Screen was performed using the standard one-dose NCI protocol, which is described in more detail at https://dtp.cancer.gov/discovery_development/nci-60/default.htm.
Compounds with GIPRCNT values below 10 were considered active. Activity score was based on GIPRCNT using the following formula: […]
Score is 0 for GIPRCNT values of 100 or above, 50 for GIPRCNT values of 0, and 100 for GIPRCNT values of -100.
Turning to `O=C(CN1C(=O)NC2NC(=O)NC21)N/N=C/c1ccccc1[N+](=O)[O-]` (stereo not given), the growth was 110%.
To `COC1=CC(c2ccc[nH]2)=N/C1=C\c1[nH]c(C)c(CC(=O)OCc2ccccc2)c1CCC(=O)OCc1ccccc1` belongs -36.2% (active).
To `COc1ccc(/C=C/C(=O)c2ccc(Nc3ccnc4cc(Cl)ccc34)cc2)cc1` belongs -72.4% (active); to `Nc1cc(C(=O)NC[C@H]2CN(c3ccc(N4CCC(C(=O)O)CC4)cc3)C(=O)O2)ccc1Cl`, 95.4%; to `COc1ccc(C2=Nc3c(N)nc(N)nc3NC(c3cccc(Nc4ccnc5cc(C(F)(F)F)ccc45)c3)C2)cc1` (stereo not given), -3.78% (active).
Under `CCC(C)N(CCNc1cc(OC)cc2cccnc12)CC(C)C` (stereo not given) stands 85.4%.
For the compound `O=S(=O)(Nc1cc(F)cc(Cl)c1)c1ccc(-c2cnc(C3CC3)o2)cc1`, the growth was 25.4%.
Under `CN(C)Cc1ccc(O)c(C(=O)O)c1` stands 97.8%; under `O=C(O)CCCN1C(=O)/C(=C/c2cn(-c3ccccc3)nc2-c2ccc([N+](=O)[O-])cc2)SC1=S`, 33.3%; under `Cc1cc(N2CCN(CC(=O)Nc3ccc4c(ccn4C)c3)CC2)nc(N2CCCCCC2)n1`, 122%.
With `CC1CCN(CCOc2ccc(CNc3ccc4nc(CCC5CCCCC5)[nH]c4c3)cc2)CC1`, the growth was 14.4%.
To `CCN1C(=S)N(c2ccccc2)C2NC(=S)N(/N=C/C=C/c3ccccc3OC)C21` (stereo not given) belongs 8.81% (active).
To `COc1cccc(CNc2ccc3ncnc(Nc4ccc(F)c(Cl)c4)c3c2)c1` belongs 50.5%; to `Nc1nc2ccccc2c2c(=O)c3cccc(Cl)c3sc12`, 89%; to `CC1(C)CC(=O)C2=C(C1)N(c1ccc(OC(F)(F)F)cc1)C(N)=C(C#N)C2c1ccc(Br)cc1F` (stereo not given), 76%.
To `CC(=O)/C(=C\c1c(-c2ccccc2)[nH]c2ccccc12)S(C)(=O)=O` belongs -25.2% (active); to `CCCc1c(OC(=O)c2ccccc2)nc2[nH]c(=O)sc2c1C`, 115%; to `Cn1cc(-c2csc(-c3cn(C(=O)OC(C)(C)C)c4ccc(Br)cc34)n2)c2ccnc(Cl)c21`, 39.2%.
Regarding `Cn1c(=O)cc2c3c(c(NCCCO)ccc31)C(=O)c1ccccc1-2`, the growth was 13.4%.
Under `COc1cc2nc3cc([N+](=O)[O-])ccc3c(NCCNCC(C)O)c2cc1OC` (stereo not given) stands -17.9% (active); under `CCOC(=O)c1cc2c(n1Cc1cc(OC)c(OC)c(OC)c1)-c1nc(N)sc1CCC2`, 5.15% (active).
To `Nc1n[nH]c2ccc([C@H]3[C@@H]4C5CCC(C5)[C@@H]4c4c(ccc5[nH]ncc45)N3S(=O)(=O)C3CC3)cc12` (stereo not given in full) belongs 11.3%; to `Cn1ccnc1C(=O)/C=C/c1ccc(C(=O)Nc2ccccc2O)cc1`, -21.2% (active); to `Cc1ccc(C(=O)c2ccc(CC(=O)N/N=C/c3ccccc3O)n2C)cc1`, 56.2%.
Take `O=C1Nc2ccccc2/C1=C/c1nc2ccccc2c(=O)[nH]1`: the growth is 31%.
Under `CSc1nc2ccccc2cc1/C=[N+](\[O-])c1ccccc1` stands 22.1%.
To `Cc1sc2nc(NCCc3c[nH]c4ccc(Cl)cc34)[nH]c(=O)c2c1C` belongs 15.7%; to `O=C(Nc1cccc(Cl)c1)Nc1cccc(Cn2c(=O)[nH]c3ccc(Oc4ncccn4)cc3c2=O)c1`, 21.4%.
To `Cn1c(I)c(C#CCO[Si](C)(C)C(C)(C)C)c(=O)[nH]c1=O` belongs -11.3% (active); to `COc1cc2c(cc1OC)C(C)N(S(N)(=O)=O)CC2` (stereo not given), 82.3%.
Take `O=C1/C(=C/c2ccc([N+](=O)[O-])cc2)COc2ccc(O)cc21`: the growth is 7.84% (active).
To `COC1=CC(c2ccc[nH]2)=N/C1=C\c1[nH]c(C)c(C(=O)OC(C)C)c1C` belongs 11.8%; to `N#Cc1nc(-c2ccc(F)cc2)oc1S(=O)(=O)N1CCOCC1`, -5.89% (active); to `[O-]/[N+](=C\c1ccc(-n2cc(Cc3ccccc3Cc3cn(-c4ccc(/C=[N+](/[O-])c5ccccc5)cc4)nn3)nn2)cc1)c1ccccc1`, 95%.
Take `CC(C)=CC(=O)OCC(=O)O[C@@H]1C[C@]2(C(C)C)O[C@@]1(C)[C@@H]1CC[C@@H](C)[C@H]1[C@@H]2OC(=O)/C=C/c1ccccc1`: the growth was 69.2%.
Under `O=C(NCc1ccc(Cl)cc1Cl)C1CCC(=O)N1c1cccs1` (stereo not given) stands 91.8%; under `O=C(O)CCN1C(=O)/C(=C/C(Cl)=C/c2ccccc2)SC1=S`, 6.86% (active); under `C=C1C(=O)O[C@H]2[C@H]1CC/C(COC(=O)c1cc3ccccc3s1)=C\CC[C@@]1(C)O[C@@H]21`, -1.95% (active).
To `Cc1nc2sc(C(=O)Nc3ccc(Br)cc3)c(N)c2cc1C(O)c1ccccc1` (stereo not given) belongs 14.9%.
To `c1ccc2cc(C[n+]3ccn(CCCCCCCCCCn4cc[n+](Cc5ccc6ccccc6c5)c4)c3)ccc2c1` belongs -45.2% (active).
